The campaign covered roughly 39,000 compounds. About 220 (0.56%) showed activity. This is one part of a sample in which actives are shown more often than they occur.
system: Escherichia coli K-12 BW25113; experiment: relative growth (OD600 normalised to plate interquartile mean) (fraction); higher = less growth inhibition, active = 0.2 or less; settings: 50 µM; LB; incubation time: overnight (16-24 h)
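Also: Wild-type cells incubated without shaking, value is the mean of two biological replicates.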

Row | Compound | relative growth
1 | C[C@@H]1CN([C@@H](C)CO)S(=O)(=O)c2ccc(Br)cc2O[C@@H]1CN(C)S(=O)(=O)c1ccc(F)cc1 | 1.04 (inactive)
2 | C[C@@H]1CCCCO[C@@H](CN(C)C(=O)Nc2ccc3c(c2)OCO3)[C@H](C)CN([C@H](C)CO)C(=O)c2cc(NS(=O)(=O)c3ccc(F)cc3)ccc2O1 | 1.01 (inactive)
3 | CN(C)c1cc(NC(=O)CNC(C)(C)C)c(O)c2c1CC1CC3C(N(C)C)C(O)=C(C(N)=O)C(=O)C3(O)C(O)=C1C2=O (stereo not drawn) | 1.06 (inactive)
4 | Nc1c2c(nc3ccccc13)CCCC2 | 0.985 (inactive)
5 | CCOC(=O)CCC(=O)OC1C(OC2C(C)C(OC3CC(C)(OC)C(O)C(C)O3)C(C)C(=O)OC(CC)C(C)(O)C(O)C(C)C(=O)C(C)CC2(C)O)OC(C)CC1N(C)C (stereo not drawn) | 0.709 (inactive)
6 | O=C(OC(C(F)(F)F)C(F)(F)F)N1CCN(Cc2ccc(C(F)(F)F)cc2N2CCCC2)CC1 | 0.994 (inactive)
7 | COc1cc2c(cc1OC)CN(CCc1ccc(NC(=O)c3cc(OC)c(OC)cc3NC(=O)c3cnc4ccccc4c3)cc1)CC2 | 0.965 (inactive)
8 | OC[C@@H](O)[C@@H](O)[C@@H](O)[C@@H](O)[C@@H](O)CO | 1 (inactive)
9 | NC[C@H]1OB(O)c2c(OCCO)ccc(Cl)c21 | 0.982 (inactive)
10 | COC(=O)c1cn(CC(=O)N2CCN(C)CC2)nn1 | 0.978 (inactive)
11 | NC(=O)c1cc[n+](CC2=C(C(=O)[O-])N3C(=O)C(NC(=O)C(c4ccccc4)S(=O)(=O)[O-])C3SC2)cc1.[Na+] (stereo not drawn) | 1.08 (inactive)
12 | CO[C@H]1CN(C)C(=O)c2cc(NS(=O)(=O)CC(F)(F)F)ccc2OC[C@@H](C)N(Cc2nccs2)C[C@@H]1C | 0.962 (inactive)
13 | C[C@H]1CN([C@@H](C)CO)C(=O)c2c(c3ccccc3n2C)-c2ccccc2CO[C@@H]1CN(C)S(=O)(=O)c1ccc(C(F)(F)F)cc1 | 1 (inactive)
14 | CC(C)NC(=O)N[C@H]1CC[C@H](CCN)O[C@@H]1CO | 0.987 (inactive)
15 | Cc1noc(C)c1NC(=O)Nc1cccc2c1O[C@H](CN(C)Cc1ccc(Oc3ccccc3)cc1)[C@H](C)CN([C@H](C)CO)C2=O | 0.982 (inactive)
16 | C[C@@H]1CN([C@@H](C)CO)C(=O)c2cc(NC(=O)Nc3ccc4c(c3)OCO4)ccc2O[C@@H](C)CCCCO[C@@H]1CN(C)C(=O)NC1CCCCC1 | 1.04 (inactive)
17 | Cc1noc(C)c1S(=O)(=O)Nc1ccc2c(c1)C(=O)N([C@@H](C)CO)C[C@H](C)[C@@H](CN(C)Cc1ccccc1)O2 | 0.968 (inactive)
18 | O=C1OCCN1N=Cc1ccc([N+](=O)[O-])o1 | 0.0457 (active)
19 | C[C@H](CO)N1C[C@H](C)[C@@H](CN(C)C(=O)c2cnccn2)Oc2cc(Br)ccc2S1(=O)=O | 0.986 (inactive)
20 | O=C(C[C@H]1CC[C@H]2[C@@H](COC[C@@H](O)CN2S(=O)(=O)c2ccccc2)O1)N1CCOCC1 | 0.964 (inactive)
21 | CCCC[C@@H](O)c1ccccc1 | 0.992 (inactive)
22 | NC(C(=O)NC1C(=O)N2C(C(=O)O)=C(Cl)CSC12)c1ccccc1 (stereo not drawn) | 0.0491 (active)

Row | Compound | relative growth
23 | COc1ccc2c(c1OC)C(=O)OC2C1c2c(cc3c(c2OC)OCO3)CCN1C.Cl (stereo not drawn) | 0.0513 (active)
24 | N=c1sccn1CC(=O)O | 1.04 (inactive)
25 | CC[C@@H](C)CCCCC(=O)N[C@@H](CCN)C(=O)N[C@H](C(=O)N[C@@H](CCN)C(=O)N[C@H]1CCNC(=O)[C@H]([C@@H](C)O)NC(=O)[C@H](CCN)NC(=O)[C@H](CCN)NC(=O)[C@H](CC(C)C)NC(=O)[C@@H](Cc2ccccc2)NC(=O)[C@@H](CCN)NC1=O)[C@@H](C)O | 0.0424 (active)
26 | CCCc1nc2c(=O)n(C)c(=O)[nH]c2n1C | 0.999 (inactive)
27 | C[C@@H]1CN([C@H](C)CO)S(=O)(=O)c2ccc(Br)cc2O[C@@H]1CN(C)C(=O)NC1CCCC1 | 0.989 (inactive)
28 | C[C@H](CO)N1C[C@H](C)[C@@H](CN(C)C(=O)Nc2ccc(F)cc2)OCc2ccccc2-c2ccccc2C1=O | 0.975 (inactive)
29 | COc1ccc(NC(=O)Nc2ccc3c(c2)C(=O)N([C@@H](C)CO)C[C@H](C)[C@H](CN(C)C(=O)Nc2ccc(OC)cc2)OCCCC[C@H](C)O3)cc1 | 0.996 (inactive)
30 | C=CC1=C(C(=O)O)N2C(=O)[C@@H](NC(=O)/C(=N\O)c3csc(N)n3)[C@H]2SC1 | 0.0321 (active)
31 | CC(C)CC#Cc1cnc2c(c1)C(=O)N([C@@H](C)CO)C[C@@H](C)[C@@H](CN(C)C(=O)CCN1CCCCC1)O2 | 0.965 (inactive)
32 | C/C(=C\C(=O)OCCCCCCCCC(=O)O)C[C@@H]1OC[C@H](C[C@@H]2O[C@H]2[C@@H](C)[C@H](C)O)[C@@H](O)[C@H]1O | 0.166 (active)
33 | CCN1CCN(C(=O)N[C@@H](C(=O)N[C@@H]2C(=O)N3[C@@H]2SC(C)(C)[C@@H]3C(=O)O)c2ccccc2)C(=O)C1=O | 0.606 (inactive)
34 | Cc1ccc(S(=O)(=O)Nc2ccc3c(c2)C(=O)N([C@@H](C)CO)C[C@@H](C)[C@@H](CN(C)C(=O)Nc2cccc4ccccc24)OCCCC[C@@H](C)O3)cc1 | 0.998 (inactive)
35 | C[C@@H]1CN([C@H](C)CO)C(=O)c2cc(NS(=O)(=O)c3ccccc3)ccc2O[C@@H](C)CCCCO[C@H]1CN(C)Cc1ccc(C(=O)O)cc1 | 1 (inactive)
36 | CCC(=O)Nc1ccc2c(c1)C(=O)N(C)C[C@H](OC)[C@H](C)CN(C(=O)CN1CCOCC1)[C@H](C)CO2 | 0.974 (inactive)
37 | C=CC1=C(C(=O)O)N2C(=O)[C@@H](NC(=O)/C(=N/O)c3csc(N)n3)[C@H]2SC1 | 0.0336 (active)
38 | COc1ccc(NC(=O)Nc2ccc3c(c2)C(=O)N([C@H](C)CO)C[C@@H](C)[C@@H](CN(C)S(=O)(=O)c2cccs2)OCCCC[C@@H](C)O3)cc1 | 1.02 (inactive)
39 | CON=C(C(=O)NC1C(=O)N2C(C(=O)OC(C)OC(C)=O)=C(COC(N)=O)CSC12)c1ccco1 (stereo not drawn) | 0.881 (inactive)
40 | C[C@@H]1CCCCO[C@@H](CN(C)C(=O)C2CCCCC2)[C@@H](C)CN([C@H](C)CO)C(=O)c2cc(NC(=O)CCC(F)(F)F)ccc2O1 | 0.92 (inactive)
41 | COC(=O)N/N=C/c1ccc([N+](=O)[O-])o1 | 0.0393 (active)
42 | C[C@@H]1CN([C@H](C)CO)C(=O)c2cc(NS(=O)(=O)c3ccccc3)ccc2O[C@@H]1CN(C)CC1CC1 | 1 (inactive)
43 | O=c1nc[nH]c2n[nH]cc12 | 1.03 (inactive)

From the supplement of paper PMC9446081
